Results from PubChem BioAssay (Tox21).
Records with an inconclusive call do not appear. Active and inactive are the calls of the source. Calls come from the whole dose curve; as a rule, active = well fitted activation curve with a large enough effect in the signal ratio in the repeat runs (not every such curve was filed as active); inconclusive = weak or mixed curves; inactive = flat fitted curve, though single readings scatter; the % refers to the signal ratio.

Experiment: qHTS assay to identify small molecule agonists of the hypoxia (HIF-1) signaling pathway (AID 1224846)
Settings: HRE-bla ME-180 cells, beta-lactamase ratio, 17 h; series mostly up to 76.8 µM
Summary of the method: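 Beta-lactamase FRET read-out (CCF4-AM substrate) from ME-180 cells carrying an HRE-driven bla reporter, after 17 hrs compound exposure at 37C/5% CO2. Cells were seeded at 2,000 per well in 0.5% dialyzed FBS medium and preincubated 5 hrs.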
% is set by controls: 0 for no effect and ±100 for the full control effect.

| SMILES | outcome | activation |
| --- | --- | --- |
| CC(=O)CCC(C)=O | inactive | – |
| Cc1ccccc1C(=O)Nc1cccc(OC(C)C)c1 | inactive | – |
| CCCC(Cn1cncn1)c1ccc(Cl)cc1Cl (stereo not given) | inactive | – |
| CCc1ccc(C(=O)NN(C(=O)c2cc(C)cc(C)c2)C(C)(C)C)cc1 | inactive | – |
| CCO[C@H]1O[C@@H]2OC3(C)CC[C@H]4[C@H](C)CC[C@@H]([C@H]1C)[C@@]24OO3 | inactive | – |
| BrCCCCBr | inactive | – |
| c1cc2ccc3cccc4ccc(c1)c2c34 | inactive | – |
| C[C@@H]1CC[C@H]2[C@@H](C)C(=O)O[C@@H]3O[C@@]4(C)CC[C@@H]1[C@]32OO4 | inactive | – |
| C#CCOC(C(=O)OCCN(C)C)(c1ccccc1)c1ccccc1 | inactive | – |
| c1ccc(C2CC2)c(OCC2=NCCN2)c1 | inactive | – |
| Clc1cccc(SC2CCNCC2)n1 | inactive | – |
| CCCCCCCCCCOC(=O)c1ccccc1C(=O)OCCCCCCCCCC | inactive | – |
| [O-][Cl+]O | inactive | – |
| c1ccc(CN2CCNCC2)cc1 | inactive | – |
| OCCCBr | inactive | – |
| C/C(=C\c1ccccc1)[N+](=O)[O-] | inactive | – |
| CNP(=O)(OC)Oc1ccc(C(C)(C)C)cc1Cl (stereo not given) | inactive | – |
| CN(C)c1ccc(N(C)C)cc1 | inactive | – |
| Brc1ccc(Oc2ccccc2)cc1 | inactive | – |
| NCCCNCCCN | inactive | – |
| BrCC(Br)C1CCC(Br)C(Br)C1 (stereo not given) | inactive | – |
| C=C(C#N)CCC#N | inactive | – |
| CCCCCCC#N | inactive | – |
| CO[C@@H]1[C@H](OC(=O)NC(=O)CCl)CC[C@]2(CO2)[C@H]1[C@@]1(C)O[C@@H]1CC=C(C)C | – | -0.119% [at 15.8 µM] (inactive) |
| CN1[C@@H]2CC[C@H]1CC(OC(=O)c1cc(Cl)cc(Cl)c1)C2 (stereo not given in full) | inactive | – |
